Source: PubChem BioAssay AID1159580 (chemical genetic matrix, 2015)
Hit rate of the full screen: of about 5,500 compounds, about 2,000 (36%) were called active. Roughly 18% stayed inconclusive and do not appear here. Rule as the data show it: active = normalized growth mostly below about 0.91 (no sharp cut-off); inconclusive = no clear call, values can overlap the other calls; inactive = mostly above about 0.92. This is one part of the list.

Assay: chemical genetic growth profiling, strain panel (AID 1159580);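 also: tested at 20 µM; growth read once vehicle control cultures reached saturation at 30 °C; 1 = growth at the plate median or of vehicle wells; lower values mean less growth of the strain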
Conditions: S. cerevisiae deletion strains, growth OD
[1] = locus YDL101C, strain DUN1, active compounds read low
[2] = locus YHR030C, strain SLT2, active compounds read low

Measured: normalized growth

CCCN(CCC)C(=S)NC(=O)c1cccc([N+](=O)[O-])c1
inactive: locus YAR019C, strain CDC15, active compounds read low 0.973 | locus YBL105C, strain PKC1, active compounds read low 0.956 | locus YBR135W, strain CKS1, active compounds read low 0.977 | locus YBR136W, strain MEC1, active compounds read low 0.966 | locus YBR160W, strain CDC28, active compounds read low 0.965 | locus YDL017W, strain CDC7, active compounds read low 0.969 | locus YDL028C, strain MPS1, active compounds read low 0.976 | [1] 0.968 | locus YDL108W, strain KIN28, active compounds read low 0.965 | locus YDL132W, strain cdc53, active compounds read low 0.973 | locus YDL214C, strain PRR2, active compounds read low 0.967 | locus YDR052C, strain DBF4, active compounds read low 0.978 | locus YDR054C, strain cdc34, active compounds read low 0.96 | locus YDR226W, strain ADK1, active compounds read low 0.968 | locus YDR477W, strain SNF1, active compounds read low 0.958 | locus YER123W, strain YCK3, active compounds read low 0.907 | locus YER133W, strain GLC7, active compounds read low 0.965 | locus YFL009W, strain cdc4, active compounds read low 0.961 | locus YFL029C, strain CAK1, active compounds read low 0.962 | locus YFR003C, strain YPI1, active compounds read low 0.977 | locus YFR019W, strain FAB1, active compounds read low 0.958 | locus YFR028C, strain CDC14, active compounds read low 0.963 | locus YGR040W, strain KSS1, active compounds read low 0.924 | locus YGR052W, strain FMP48, active compounds read low 1.02 | locus YGR092W, strain DBF2, active compounds read low 0.915 | [2] 0.94 | locus YHR079C, strain IRE1, active compounds read low 0.978 | locus YHR082C, strain KSP1, active compounds read low 1.02 | locus YHR205W, strain SCH9, active compounds read low 0.976 | locus YIL147C, strain SLN1, active compounds read low 0.97 | locus YJL095W, strain BCK1, active compounds read low 0.982 | locus YJL128C, strain PBS2, active compounds read low 0.952 | locus YJL157C, strain FAR1, active compounds read low 0.928 | locus YJR016C, strain ILV3, active compounds read low 0.968 | locus YJR066W, strain TOR1 (second series), active compounds read low 0.898 | locus YJR066W, strain TOR1, active compounds read low 0.992 | locus YKL048C, strain ELM1, active compounds read low 0.954 | locus YKL067W, strain YNK1, active compounds read low 0.96 | locus YKL101W, strain HSL1, active compounds read low 0.958 | locus YKL193C, strain SDS22, active compounds read low 0.968 | locus YKL203C, strain TOR2, active compounds read low 0.995 | locus YLR113W, strain HOG1, active compounds read low 0.932 | locus YLR133W, strain CKI1, active compounds read low 0.946 | locus YLR403W, strain SFP1, active compounds read low 0.907 | locus YML070W, strain DAK1, active compounds read low 0.942 | locus YMR001C, strain CDC5, active compounds read low 0.973 | locus YMR205C, strain PFK2 (second series), active compounds read low 0.956 | locus YMR277W, strain FCP1, active compounds read low 0.973 | locus YNL006W, strain LST8, active compounds read low 0.977 | locus YNL020C, strain ARK1, active compounds read low 0.946 | locus YNL161W, strain CBK1, active compounds read low 0.959 | locus YNL183C, strain NPR1, active compounds read low 0.977 | locus YNL207W, strain RIO2, active compounds read low 0.971 | locus YNL222W, strain SSU72, active compounds read low 0.965 | locus YNL307C, strain MCK1 (second series), active compounds read low 0.94 | locus YOL078W, strain AVO1, active compounds read low 0.965 | locus YOL136C, strain PFK27, active compounds read low 0.929 | locus YOR061W, strain CKA2, active compounds read low 0.943 | locus YOR119C, strain RIO1, active compounds read low 0.996 | locus YOR231W, strain MKK1, active compounds read low 0.939 | locus YOR329C, strain SCD5, active compounds read low 0.963 | locus YPL031C, strain PHO85, active compounds read low 0.955 | locus YPL153C, strain RAD53, active compounds read low 0.925 | locus YPL204W, strain HRR25, active compounds read low 0.915 | locus YPL209C, strain IPL1, active compounds read low 0.961 | locus YPL256C, strain CLN2, active compounds read low 0.941 | locus YPR025C, strain CCL1, active compounds read low 0.973 | locus YPR106W, strain ISR1, active compounds read low 0.961 | locus YPR111W, strain DBF20, active compounds read low 0.964 | strain NNK1, active compounds read low 0.974 | strain TSCII, active compounds read low 0.962

COc1ccc(-n2c(=S)[nH]c(=O)c3cccnc32)cc1
inactive: locus YAL013W, strain DEP1, active compounds read low 1 | locus YBR229C, strain ROT2, active compounds read low 1.01 | [1] 1.04 | locus YDL134C, strain PPH21, active compounds read low 0.996 | locus YDR150W, strain NUM1, active compounds read low 0.985 | locus YEL061C, strain CIN8, active compounds read low 1 | locus YGR078C, strain PAC10, active compounds read low 1.04 | locus YGR229C, strain SMI1, active compounds read low 0.993 | [2] 1.06 | locus YHR087W, strain rtc3, active compounds read low 0.954 | locus YJL187C, strain SWE1, active compounds read low 0.99 | locus YJR043C, strain POL32, active compounds read low 1.04 | locus YJR075W, strain HOC1, active compounds read low 0.993 | locus YLR039C, strain RIC1, active compounds read low 0.999 | locus YLR058C, strain SHM2 (second series), active compounds read low 0.991 | locus YLR085C, strain ARP6, active compounds read low 1.03 | locus YLR262C, strain YPT6, active compounds read low 0.988 | locus YML094W, strain GIM5, active compounds read low 0.983 | locus YMR219W, strain ESC1, active compounds read low 0.999 | locus YMR263W, strain SAP30, active compounds read low 1.02 | locus YNL153C, strain GIM3, active compounds read low 1.02 | locus YNL298W, strain CLA4 (second series), active compounds read low 1 | locus YNL322C, strain KRE1, active compounds read low 1.01 | locus YNR030W, strain Alg12, active compounds read low 0.994 | locus YPL055C, strain LGE1, active compounds read low 0.973 | locus YPL241C, strain CIN2, active compounds read low 0.991 | locus YPR135W, strain CTF4, active compounds read low 1.05
